High-throughput results (PubChem BioAssay)
MEKK2mut PB1 HTS = MEK5 binding signal on mutant MEKK2 PB1, primary screen, biochemical, multiplex bead flow cytometry, Alexa488-MEK5; Alexa488-MEK5 binding to MEKK2 mutant; percent response, % at 10 µM; hit rate 0.35% among 290,000; in the data active = percent response above about 24%, passing the limit was not always enough
MEKK3 PB1 HTS = modulators of MEKK3-MEK5 PB1 binding, primary screen, biochemical, wildtype MEKK3, multiplex bead flow cytometry, Alexa488-MEK5. Mitogen-activated protein kinase kinase kinase 3 (Homo sapiens), Q99759. bead-based flow cytometry, Alexa488-MEK5 binding to MEKK3; actives lie on both sides; 0 = blocked by unlabeled MEK5, 100 = vehicle. binding response (% of control), % at 10 µM. hit rate 1.4% among 290,000;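 active = binding response more than 3 SD above or below the average of its plate-row segment, actives on both sides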;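 also: Alexa488 bead fluorescence after subtracting the streptavidin-only scavenger bead signal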
Target sequence (Q99759 whole entry, looked up): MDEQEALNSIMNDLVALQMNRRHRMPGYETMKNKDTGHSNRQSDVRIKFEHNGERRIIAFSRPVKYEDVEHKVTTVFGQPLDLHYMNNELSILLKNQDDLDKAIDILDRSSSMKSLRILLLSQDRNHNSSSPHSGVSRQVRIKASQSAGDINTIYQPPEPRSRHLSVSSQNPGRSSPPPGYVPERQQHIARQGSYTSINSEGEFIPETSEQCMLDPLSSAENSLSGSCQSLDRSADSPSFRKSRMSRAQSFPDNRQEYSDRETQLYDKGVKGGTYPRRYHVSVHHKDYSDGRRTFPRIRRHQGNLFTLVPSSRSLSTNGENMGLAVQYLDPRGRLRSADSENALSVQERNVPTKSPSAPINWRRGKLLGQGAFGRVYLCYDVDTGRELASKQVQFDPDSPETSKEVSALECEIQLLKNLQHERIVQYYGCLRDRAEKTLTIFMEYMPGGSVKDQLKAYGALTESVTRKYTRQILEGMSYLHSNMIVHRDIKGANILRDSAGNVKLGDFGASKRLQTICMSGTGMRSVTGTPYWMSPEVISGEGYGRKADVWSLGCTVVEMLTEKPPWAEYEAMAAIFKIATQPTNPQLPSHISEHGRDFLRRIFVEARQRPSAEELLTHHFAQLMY
MEKK2 WT-MEK5 = modulators of MEK5 binding to wildtype MEKK2, primary screen, biochemical, multiplex bead flow cytometry, Alexa488-MEK5; Mitogen-activated protein kinase kinase kinase 2 (Homo sapiens), Q9Y2U5; Alexa488-MEK5 binding to MEKK2 WT; actives lie on both sides; binding response (% of control), % at 10 µM; hit rate 1.1% among 290,000; AID 1531, 2009; in the data active = binding response below about 67% or above about 130%
GRK2 aptamer HTS = compounds blocking aptamer binding on GRK2 – biochemical, human GRK2, bead flow cytometry, HTS, primary screen; hit rate 0.59% among 330,000; FAM-aptamer displacement from GRK2; AID 488847, 2010; inhibition of aptamer binding, % at 10 µM;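 active = inhibition of aptamer binding above 40%, roughly 3 SD of noise, on plates passing a quality check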;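 also: median bead fluorescence of bound FAM aptamer so fluorescent compounds give negative values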
B2AR ag = beta2AR agonists driving receptor internalization, primary screen, cell-based, FAP fluorogen, flow cytometry. Beta-2 adrenergic receptor (Homo sapiens), P07550. Am2.2-beta2AR cells. response, % (concentration not given with the values). hit rate 0.43% among 340,000. AID 504454, 2011;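 active = response above a set limit, near 3 SD of response in nonfluorescent compounds, cut at about 42% in these data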
GRK2 CP1 = GRK2 aptamer-displacing inhibitors, retest, confirmation, biochemical, cherry pick 1, bead flow cytometry; shares compounds with GRK2 aptamer HTS; bead-bound GRK2, FAM-aptamer displacement; aptamer displacement, % at 10 µM; hit rate 4% among 2,000; AID 504451, 2011;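 active = aptamer displacement above 40%, near three times the noise of non-fluorescent compounds, on plates passing quality checks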;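 also: negative values mostly reflect intrinsic compound fluorescence rather than true enhancement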
FAM quench CP1 = aptamer fluorescence quenching in GRK2 counter-screen; 2,000 tested, under 10 active; fluorescence response (% of DMSO), % at 10 µM; shares compounds with GRK2 aptamer HTS; AID 504580; Carboxyfluorescein RNA aptamer on beads, flow cytometry quenching; hits give low values;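 active = compounds that quench the bead-bound fluorescent RNA probe, cutting fluorescence to under half of the solvent control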;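 also: counterscreen run without GRK2 so only probe quenching by compound is measured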
GRK2 CP2 = GRK2 aptamer-displacing inhibitors, hit retest, confirmation, biochemical, cherry pick 2, bead flow cytometry. shares compounds with GRK2 aptamer HTS. bead-bound GRK2, FAM-aptamer displacement. inhibition of aptamer binding, % at 10 µM. 360 tested, under 10 active. AID 504782, 2011;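 active = inhibition of aptamer binding above 40%, about triple the noise seen with nonglowing compounds, on plates passing quality control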;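 also: negative values mostly come from compounds that fluoresce themselves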
FAM quench CP2 = quenches fluorescent RNA aptamer, GRK2 hit artifact. AID 588494. 360 tested, under 10 active. carboxyfluorescein RNA aptamer beads, flow cytometry quenching; hits give low values. shares compounds with GRK2 aptamer HTS. fluorescence response vs DMSO, % at 10 µM;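 active = response vs DMSO under 50%, meaning signal dropped by over half, treated as fluorescence quencher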;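 also: labelled aptamer on streptavidin beads without GRK2 as a quench counter-screen; 100% = bead fluorescence of DMSO wells and lower means quenching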
* = called active by the depositor; . = not tested or not shown. An excerpt weighted towards active compounds, which were near 2.9% of everything screened.

SMILES	MEKK2mut PB1 HTS	MEKK3 PB1 HTS	MEKK2 WT-MEK5	GRK2 aptamer HTS	B2AR ag	GRK2 CP1	FAM quench CP1	others
COc1cc(C2C(C#N)=C(N)Oc3c2ccc2ccccc32)ccc1OCC(=O)Nc1cccc(C)c1 (configuration not stated)	1	106	96	0	-9	.	.
COc1ccc(Nc2cc(C(=O)NCCCN3CCOCC3)c3ccccc3n2)cc1OC	5	109	112	2	-9	.	.
O=C(CCN1CCOCC1)N1CCc2c([nH]c3ccccc23)C1c1cccc(Cl)c1 (configuration not stated)	3	101	104	0	1	1	93
O=C(CC(O)(CC(=O)OCc1ccccc1)C(=O)OCc1ccccc1)OCc1ccccc1	.	.	.	.	2	.	.
C=CCOC(=O)CSCC(NC(=O)OC(C)(C)C)C(=O)OCC (configuration not stated)	4	106	98	86*	0	1	105
Cc1cc(C(=O)COC(=O)CC2Sc3ccccc3NC2=O)c(C)n1-c1cccc(C(F)(F)F)c1 (configuration not stated)	-4	97	94	3	-5	.	.
O=C(/C=C/c1ccc(Br)o1)OCc1nc2ccsc2c(=O)[nH]1	.	.	.	88*	5	16	99
Cc1c(C)n(C)c2ccc(C(=O)NCCCN3CCOCC3)cc12	6	99	103	0	1	.	.
COc1cccc(C2c3[nH]c4ccccc4c3CCN2C(=O)c2ccccc2F)c1OC (configuration not stated)	-8	74	78	50*	12	2	98
COc1ccccc1N1CCN(/N=C(\C)c2ccccc2O)CC1	-10	100	96	55*	-11	-1	100
CCOCCc1nnc(NC(=O)C2CC(=O)N(c3ccc(OCC)cc3)C2)s1 (configuration not stated)	-8	92	86	93*	-4	0	96
CCOC(=O)c1ccccc1NC(=O)COC(=O)c1ccccc1C(=O)N(C)c1ccccc1	.	.	.	44*	5	-2	98
Cc1cc(C)cc(NC(=O)COC(=O)COc2ccc(N(C)S(=O)(=O)c3cccs3)cc2)c1	.	.	.	41*	2	-3	98
NC(=O)c1ccc(NC(=O)COC(=O)/C=C/c2ccc(Br)o2)cc1	.	.	.	44*	4	19	91
O=C(CCN1C(=O)C2C3CCC(C3)C2C1=O)Nc1ccc(F)cc1 (configuration not stated)	-1	97	94	.	4	.	.
Cc1cc(/C=N\NC(=O)CC(=O)NC2CCCCC2)c(C)n1-c1cccc(Cl)c1Cl	-1	100	101	1	3	.	.
Cc1c(N2C(=O)CSC2=S)c(=O)n(-c2ccccc2)n1C	4	105	104	3	4	.	.
CN(CC(=O)Nc1ccccc1Cl)C(=O)Cn1cc(C(F)(F)F)ccc1=O	.	.	.	65*	14	0	96
Cc1cc(/C=N/NC(N)=O)c(C)c(CO)c1	.	.	.	77*	-3	3	98
Oc1cccc(/C=N\Nc2nncc(-c3ccccc3)n2)c1	-10	94	90	0	-10	.	.
CCOC(=O)Nc1cc(NC(=O)OCC)ncn1	.	.	.	.	-2	.	.
O=C(COc1cccc(F)c1)Nc1nc(-c2cccnc2)cs1	.	.	.	0	8	.	.
S=C(NCCCN1CCOCC1)N(Cc1ccccc1)Cc1ccccc1	12	110	108	0	0	.	.
CC(C)NC(=O)C(=O)NCCCN1CCOCC1	-9	101	87	0	1	.	.
CN(C(=O)c1cccc(C#N)c1)c1nnc(-c2cnccn2)s1	15	107	111	0	-14	.	.
SMILES	MEKK2mut PB1 HTS	MEKK3 PB1 HTS	MEKK2 WT-MEK5	GRK2 aptamer HTS	B2AR ag	GRK2 CP1	FAM quench CP1	others
CCCC1(CCC)NC(=O)N(CC(=O)N2CCc3ccccc32)C1=O	.	.	.	3	-2	.	.
Cc1c(Cl)ccc2c(C(=O)NCCCn3nccc3C)cc(-c3ccccn3)nc12	-6	95	98	1	6	.	.
CC(=O)Nc1ccc(S(=O)(=O)NNC(=O)c2cccc(Cl)c2)cc1	-1	95	102	92*	-2	-1	100
O=c1c2oc3nc4c(cc3c2ncn1CCCc1ccccc1)CCCC4	-16	86	85	0	-14	.	.
COCCn1c(SCC(=O)Nc2ccc3c(c2)OCCO3)nnc1-c1ccncc1	.	.	.	0	-5	.	.
COc1ccc(CCNS(=O)(=O)c2ccc3c(c2)CCCC3)cc1OC	.	.	.	42*	18	.	.	GRK2 CP2=18;FAM quench CP2=101
Cc1cc(C(=O)Nc2nncs2)oc1C	2	100	101	90*	9	0	98
NC(=O)c1nn(CC(=O)Nc2cccc(S(=O)(=O)N3CCCC3)c2)c(=O)c2ccccc12	.	.	.	1	-2	.	.
CCCCC1CCC(C(=O)OC(C)C(=O)Nc2ccc(NC(C)=O)cc2)CC1 (configuration not stated)	8	101	112	0	9	.	.
Cc1nnc(SCC(=O)NC(=O)Nc2ccc3c(c2)OCCO3)n1N	-13	91	92	46*	-3	1	100
CCCOc1ccc(C(=O)N/N=C/c2c[nH]c3ccc(Br)cc23)cc1	1	102	99	2	12	.	.
O=[N+]([O-])c1ccc(-c2c(-c3ccccc3)ncc3ccc(F)cc23)cc1	.	.	.	100*	2	3	104
O=C(COC(=O)c1ccc[n+]([O-])c1)Nc1c(Br)cc([N+](=O)[O-])cc1Br	-1	100	97	2	.	.	.
O=c1c2ccccc2nnn1CSc1ccccc1	18	106	119	97*	-2	.	.	GRK2 CP2=13;FAM quench CP2=100
